Laboratory results reported in PubChem BioAssay AID651636 (Sanford-Burnham Center for Chemical Genomics, 2012).
The whole screen tested about 360,000 compounds, of which about 3,000 (0.83%) were called active. Only a selection was taken, and actives are over-represented in it overall. Unmarked numbers belong to inactive results. Rule as the data show it: active = inhibition above about 38%; inactive = the rest.

Target: G-protein coupled receptor 183 (Homo sapiens) (UniProt P32249)
Assay: EBI2 receptor antagonists, beta-arrestin recruitment, primary screen, cell-based, luminescence, 7a,25-OHC stimulation, uHTS (AID 651636);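 also: enzyme fragment complementation signal reports receptor beta-arrestin coupling in cells; 0% = agonist plus DMSO wells and 100% = wells without agonist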
Conditions: 7a,25-OHC stimulated, at 5 µM, active compounds read high

Sequence of G-protein coupled receptor 183 (Homo sapiens) (P32249 whole entry, looked up, the tested form may be a part): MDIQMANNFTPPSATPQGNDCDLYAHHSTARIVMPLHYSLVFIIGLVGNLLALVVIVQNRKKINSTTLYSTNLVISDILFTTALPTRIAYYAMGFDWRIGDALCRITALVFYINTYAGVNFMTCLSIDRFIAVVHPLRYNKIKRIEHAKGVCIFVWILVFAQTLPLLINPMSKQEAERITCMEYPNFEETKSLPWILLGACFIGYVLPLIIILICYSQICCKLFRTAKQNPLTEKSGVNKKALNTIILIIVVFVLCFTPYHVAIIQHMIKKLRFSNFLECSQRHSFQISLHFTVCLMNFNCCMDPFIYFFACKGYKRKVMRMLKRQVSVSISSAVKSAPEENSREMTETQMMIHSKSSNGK

Row | SMILES | inhibition
1 | COc1ccccc1N1CCN(C(=O)C(=O)N/N=C/c2ccccc2F)CC1 | 2.46%
2 | O=C(/C=C/c1cn(-c2ccccc2)nc1-c1ccc2c(c1)OCCO2)NCCCN1CCOCC1 | 3.63%
3 | Cc1nc(NC(=O)C2CCCCC2)sc1C | -5.16%
4 | Clc1ccc(-c2cc(C3CCNCC3)[nH]n2)c(Cl)c1 | 0.184%
5 | Cc1cc(S(=O)(=O)N2CCOCC2)ccc1OCC(=O)N1CCOCC1 | -8.03%
6 | COc1ccc(/C=C/C(=O)c2ccc(OC)cc2O)cc1 | 73.8% (active)
7 | CC(=O)c1ccc(S(=O)(=O)N2CCN(C(=O)/C=C/c3ccc4ccccc4n3)CC2)cc1 | 62.3% (active)
8 | O=C(COc1nsnc1N1CCOCC1)Nc1ccccc1Cl | -1.57%
9 | CCOc1ccc(/C=C/C(=O)N(CC)CC(=O)NCc2cccs2)cc1OC | 2.03%
10 | Cc1ccc(CN2CC(C(=O)NNC(=O)Cn3ccc(C(F)(F)F)n3)CC2=O)cc1 (stereo unspecified) | 7.75%
11 | O=C(O/N=C(/c1ccccc1)c1ccncc1)c1ccccc1[N+](=O)[O-] | -3.57%
12 | COc1ccc(/C=C/C(=O)NC(=S)N2CCCC(C(N)=O)C2)cc1 (stereo unspecified) | -8.77%
13 | C=C1CCN([C@@H](Cc2ccccc2)C(=O)N2CCOCC2)S(=O)(=O)c2ccccc21 | 5.72%
14 | CC(Oc1ccc(Cl)cc1)C(=O)Nc1ncccn1 (stereo unspecified) | -3.28%
15 | CC1=C/C(=N\OS(=O)(=O)c2ccccc2)C=CC1=O | -17.6%
16 | CCOC(=O)/C(=N\Nc1ccccc1Cl)N(C)C1CCS(=O)(=O)C1 (stereo unspecified) | 1.11%
17 | O=C(NCCCc1ccccc1)C1CCC(=O)N(CCc2ccc(Cl)cc2)C1 (stereo unspecified) | 63.7% (active)
18 | CC[n+]1c(C)n(-c2ccccc2)c2ccc(NC(C)=O)cc21 | 3.98%
19 | Cc1cc(Cl)c2oc(C(=O)N(C)C(C)c3ccccn3)c(C)c2c1 (stereo unspecified) | 4.48%
20 | CCCCC(=O)N(C)c1c(CC)nc2c(OCc3ccc(Cl)cc3Cl)cccn12 | 42.4% (active)
21 | COc1ccccc1CNC(=O)C1CCN(C(=O)[C@@H]2Cc3ccccc3CN2)CC1 | -0.14%
22 | COC1=CC(=O)OC(C)(c2ccccc2)C1 (stereo unspecified) | -4.31%

Row | SMILES | inhibition
23 | CN1CCc2ccccc2C1Cc1ccccc1NC(=O)c1sc2ccccc2c1Cl (stereo unspecified) | 65.6% (active)
24 | CC1CN(C(=S)Nc2cccc(F)c2)CC(C)O1 (stereo unspecified) | -5.04%
25 | COc1ccc(NC2CC(=O)N(C)C2=O)cc1 (stereo unspecified) | -2.09%
26 | Cc1nc2ccc(C(=O)N3CCN(c4ccccc4)CC3)cc2s1 | 65.3% (active)
27 | C/C(=N/NC(=O)CN1CCN(S(=O)(=O)c2ccc(Br)cc2)CC1)c1ccncc1 | 6.8%
28 | CN1C[C@@H](CO)O[C@@H](n2cnc3c(N4CCN(CCO)CC4)ncnc32)C1 | 5.76%
29 | O=C(NCCc1ccccc1)Oc1ccc(Cl)cc1 | -9.27%
30 | CCNC(=S)N1CCN(S(=O)(=O)c2ccc(Cl)s2)CC1 | -5.4%
31 | Cc1ccc(-n2ncc3c(=O)n(-c4ccc(C)c(C)c4)c(-c4ccco4)nc32)cc1 | 51.2% (active)
32 | CN(C)S(=O)(=O)c1cccc(NC(=O)COc2ccc3ccccc3c2)c1 | 8.2%
33 | CC1(C)Oc2ccc(C(=O)N3CCOCC3)cc2N(CC(=O)Nc2ccccc2)C1=O | 1.64%
34 | CC(=O)c1ccc(OCC(O)CN2CCN(S(=O)(=O)c3cccc(Br)c3)CC2)cc1 (stereo unspecified) | 40.3%
35 | Cc1cc(Cl)c2oc(C(=O)NC(C)c3ccncn3)c(C)c2c1 (stereo unspecified) | -2.48%
36 | Cc1ccc(NC(=O)C(C)Sc2nnc(C3CC3)n2C2CC2)cc1S(=O)(=O)N1CCOCC1 (stereo unspecified) | 6.91%
37 | COc1ccc(OC)c(Cc2cnc3nc(N)nc(N)c3c2C)c1 | -1.26%
38 | C/C(=N/NC(=O)c1ccc(Br)o1)c1ccc(C)o1 | -2.5%
39 | O=C(NNc1c2ccccc2nc2ccccc12)c1cc2ccccc2cc1O | 44.6% (active)
40 | Cc1nc2ccc(S(=O)(=O)NCC(=O)O)cc2s1 | -11.4%
41 | NC(=O)C1(N2CCCCC2)CCN(C(=O)c2ccc(C#Cc3ccccc3)o2)CC1 | -2.84%
42 | COc1ccc(NC(=O)C[C@H]2C(=O)N(CCc3ccccc3)C[C@@H]2C)cc1 | 2.26%
43 | NC(=O)C1(N2CCCCC2)CCN(C2CC(=O)N(Cc3ccc(N4CCCC4=O)cc3)C2=O)CC1 (stereo unspecified) | -18.3%
44 | O=C(Cc1ccc(Cl)cc1)NCc1nc(-c2ccccc2)no1 | 4.5%

Row | SMILES | inhibition
45 | O=C(Cc1ccccc1)N1CCN(S(=O)(=O)c2ccc([N+](=O)[O-])cc2)CC1 | -5.46%
46 | Brc1ccc(/C=N/N2CCN(C3c4ccccc4-c4ccccc43)CC2)s1 | 6.47%
47 | Cc1cc(C)cc(Oc2nc3c(C)cccn3c(=O)c2/C=C(\C#N)C(=O)NC2CCS(=O)(=O)C2)c1 (stereo unspecified) | 50.3% (active)
48 | CCOC(=O)c1cc(-c2nnc(-c3cc(OC)c(OC)c(OC)c3)o2)c(C)nc1C | -9%
49 | Cc1cccc(Oc2c([N+](=O)[O-])c(=O)n(C)c3ccccc23)c1 | -38.4%
50 | CC(C)C(c1nnnn1C1CCCC1)N1CCN(c2ccccc2F)CC1 (stereo unspecified) | 11.7%
51 | CC1CCCN(CC(=O)Nc2cc(Cl)ccc2Oc2ccccc2)C1 (stereo unspecified) | 6.08%
52 | COc1ccc(CNC(=O)CN(c2ccc(OC)c(Cl)c2)S(=O)(=O)c2ccc(C)cc2)cc1 | 42% (active)
53 | O=C(CSc1ccccn1)N1CCN(S(=O)(=O)c2ccc(Cl)cc2)CC1 | 1.72%
54 | Cc1ccc(S(=O)(=O)NC2(C(F)(F)F)NC(=O)N(CCc3ccccc3)C2=O)cc1 (stereo unspecified) | -2.6%
55 | O=C(COc1ccc(Cl)cc1)N1CCN(c2cccc(C(F)(F)F)c2)CC1 | 84.9% (active)
56 | CC1CCN(S(=O)(=O)c2ccc3[nH]c(=O)ccc3c2)CC1 | -4.98%
57 | COc1cccc(-c2ccc(SCC(=O)N3CCN(c4ccccc4)CC3)nn2)c1 | 11.8%
58 | COC(=O)[C@H](CC(C)C)NC(=O)N1CCCCC1C (stereo partly specified) | -4.31%
59 | Cc1cc(C)c2c(=O)n3c(nc2c1)C(CC(C)C)NC(=O)c1cc2ccccc2cc1-3 (stereo unspecified) | 77.3% (active)
60 | O=C(Nc1cccc(S(=O)(=O)NC2=NCCC2)c1)C1CCCCC1 | -4.45%
61 | CCCc1nc2ccccc2c(C(=O)OCc2nnc(-c3cc(OC)c(OC)c(OC)c3)o2)c1CC | 51.2% (active)
62 | CC(=O)NC12CC3CC(C1)CC(C(=O)N1CCN(C(=O)c4ccco4)CC1)(C3)C2 | 1.98%
63 | Cc1[nH]nc(SCC(=O)NCC(C)C)c1[N+](=O)[O-] | -0.06%
64 | CC(C)Cn1c(N2CCN(C(=O)/C=C/c3ccccc3)CC2)nc2ccccc21 | 59.1% (active)
65 | CC(C)C[C@@H]1COc2cc(N3CCC[C@@H]3CO)ccc2S(=O)(=O)N1 | -0.978%
66 | CCOC(=O)N1CCN(C(=O)C[C@@H]2C[C@@]3(C(=O)OC)CC(C)(C)CC=C3N(Cc3ccco3)C2=O)CC1 | 3.44%
